Assay results from PubChem BioAssay AID624049 (National Center for Advancing Translational Sciences (NCATS), 2012).
Active and inactive are the calls of the source. Calls come from the whole dose curve; as a rule, active = well fitted inhibition curve with a large enough effect; inactive = no such curve, though single readings can be large or run the other way.

target: Dual specificity protein kinase CLK3 (Homo sapiens) (UniProt P49761); assay: Reaction Biology data for inhibitors of CLK3: Probe SAR; conditions: Reaction Biology CLK3 kinase assay, 10 uM ATP; series mostly up to 10 µM; activity change, negative = inhibition: at the top concentration
Sequence (P49761 whole entry, looked up, canonical isoform): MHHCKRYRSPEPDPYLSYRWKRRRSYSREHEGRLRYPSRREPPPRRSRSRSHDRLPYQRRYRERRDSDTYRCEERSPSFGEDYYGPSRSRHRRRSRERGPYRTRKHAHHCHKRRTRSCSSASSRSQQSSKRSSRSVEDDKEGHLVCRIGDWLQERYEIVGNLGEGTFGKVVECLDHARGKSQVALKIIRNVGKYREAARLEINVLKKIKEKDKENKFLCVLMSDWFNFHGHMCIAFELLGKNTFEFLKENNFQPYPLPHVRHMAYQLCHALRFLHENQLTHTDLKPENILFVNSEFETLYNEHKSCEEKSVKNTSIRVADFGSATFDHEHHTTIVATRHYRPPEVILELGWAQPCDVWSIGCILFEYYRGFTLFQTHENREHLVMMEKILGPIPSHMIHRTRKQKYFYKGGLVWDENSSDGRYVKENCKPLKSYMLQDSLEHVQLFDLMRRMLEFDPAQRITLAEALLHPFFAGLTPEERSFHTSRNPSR
From the text: Alternative splicing of pre-mRNAs plays a major role in the regulation of eukaryotic gene expression. Alternative splicing is now thought to be one of the primary reasons for the complexity of higher organisms leading to an average of three protein isoforms per gene. Aberrant splicing can lead to a number of diseases and is known to play a role in rare genetic diseases such as progeria syndrome. Hutchinson-Gilford Progeria Syndrome (HGPS) is a pediatric premature aging disease caused by a spontaneous mutation in the lamin A/C (LMNA) gene due to a single point mutation in the lamin A gene effecting 1 in 4 million people. To identify both specific splicing modulators of the lamin A gene as well as general splicing modulators, a cell-based HTS assay was developed using a minigene reporter system (AIDs, 1459 & 1487). […] This AID summarizes the characterization of lead compounds in Clk3. NIH Molecular Libraries Probe Production Centers Network [MLPCN] NIH Chemical Genomics Center [NCGC] MLPCN Grant: MH084827 Assay Submitter (PI): Tom Misteli
Compound IC50s were determined at Reaction Biology (http://www.reactionbiology.com) with ten concentration points starting at 10 uM in the assay using a 3-fold dilution series. The control compound staurosporine was also tested in the 10-dose IC50 mode with the same 3-fold serial dilution, again starting at 10 uM. All kinase reactions were performed using 10 uM ATP in the assay. 100% activity was taken from kinase reactions with DMSO alone (the vehicle used for compound stock solutions).

Activity change, negative = inhibition, inactive:
COc1ccc(-c2ccnc(NCc3ccc(Cl)c(Cl)c3)n2)cc1OC -14.5%
Clc1ccc(Nc2nccc(-c3ccc4c(c3)OCO4)n2)cc1 -26.4%
c1cncc(CNc2ncncc2-c2ccc3c(c2)OCO3)c1 -14.6%
Clc1ccc(CNc2nccc(-c3ccc4c(c3)OCCO4)n2)cc1Cl -48.6%
Clc1ccc(CNc2nccc(-c3ccc4cn[nH]c4c3)n2)cc1Cl -28.4%
Cc1c(-c2ccnc(NCc3cccnc3)n2)sc(=O)n1C -21.9%
COc1ccc(-c2ccnc(NCc3ccc(Cl)c(Cl)c3)n2)cc1 -27.3%
Clc1ccc(CNc2ncncc2-c2ccc3c(c2)OCO3)cc1Cl -34.5%
Cc1c(-c2ccnc(NCc3ccc(Cl)cc3)n2)sc(=O)n1C -20.7%
COc1cccc(-c2ccnc(NCc3ccc(Cl)c(Cl)c3)n2)c1 -17.7%
Clc1cc(Cl)cc(CNc2ncncc2-c2ccc3c(c2)OCO3)c1 -53.4%
Brc1cc(Br)cc(CNc2nccc(-c3ccc4c(c3)OCO4)n2)c1 -27.2%
O=[N+]([O-])c1cc(Nc2nccc(-c3ccc4c(c3)OCO4)n2)cc(C(F)(F)F)c1 -34.3%
COc1ccc(-c2ccnc(NCc3ccc(Cl)cc3)n2)cc1 -32.5%
COc1cccc(-c2ccnc(NCc3ccc(Cl)cc3)n2)c1 -23.4%
c1cncc(CNc2ccnc(-c3ccc4cn[nH]c4c3)n2)c1 -29.7%
c1cc(-c2ccc3c(c2)OCO3)nc(Nc2ccc3c(c2)OCO3)n1 -30.6%
FC(F)(F)c1cccc(Nc2nccc(-c3ccc4c(c3)OCO4)n2)c1 -41.4%
c1cncc(CNc2ccnc(-c3ccc4[nH]ncc4c3)n2)c1 -30.7%
Clc1ccc(CNc2ccnc(-c3ccc4[nH]ncc4c3)n2)cc1Cl -29.6%
FC(F)(F)c1cc(Br)cc(Nc2nccc(-c3ccc4c(c3)OCO4)n2)c1 -14.1%
Clc1ccc(CNc2ncncc2-c2ccc3c(c2)OCO3)cc1 -23.4%
Clc1ccc(CNc2ccnc(-c3ccc4c(c3)OCO4)n2)cc1Cl -15.8%
Clc1cc(Cl)cc(CNc2nccc(-c3ccc4c(c3)OCO4)n2)c1 -36.1%

Potency, active:
c1nc(NCC2CCCO2)c2cc(-c3ccc4c(c3)OCO4)ccc2n1 (stereo not drawn) 836 nM
c1cncc(CNc2nccc(-c3ccc4[nH]ncc4c3)n2)c1 2660 nM
Cc1nc(CNc2ncnc3ccc(-c4ccc5c(c4)OCO5)cc23)cs1 1260 nM
Clc1ccc(CNc2nccc(-c3ccc4c(c3)OCO4)n2)cc1Cl 3630 nM
Cc1nc(CN(C)c2ncnc3ccc(-c4ccc5[nH]ncc5c4)cc23)cs1 792 nM
Clc1ccc(CNc2nccc(-c3ccc4[nH]ncc4c3)n2)cc1Cl 2930 nM
Cc1nc(CN(C)c2ncnc3ccc(-c4ccc5c(c4)OCO5)cc23)cs1 403 nM
c1cncc(CNc2nccc(-c3ccc4c(c3)OCO4)n2)c1 1470 nM
Brc1ccc(CNc2nccc(-c3ccc4c(c3)OCO4)n2)cc1Br 3230 nM
